From PubChem BioAssay (Tox21)
Inconclusive results are not listed. The source made the active and inactive calls. Unless noted, calls follow the shape of the dose curve; as a rule, active = well fitted curve in the direction sought with a large enough effect in the repeat runs; inconclusive = weak or mixed curves; inactive = no such curve, though single readings can be large; an effect the other way counts as inactive or inconclusive.

Legend:
[1] = qHTS assay to identify small molecule antagonists of the vitamin D receptor (VDR) signaling pathway - cell viability counter screen (AID 743225); also: % is scaled to controls: 0 for no effect and ±100 for the full control effect; nearly all actives have a fitted effect of over 50% in size
Procedure, shortened: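 HEK293T VDR-bla; cpd + 1a,25-(OH)2D3 3 nM final, 16 h 37C/5% CO2; B/G FRET substrate 2 h RT; then CellTiter-Glo 30 min RT, luminescence.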

[2] = qHTS assay to identify small molecule agonists of the NFkB signaling pathway (AID 1159509; active = well fitted curve in the direction sought with a large enough effect in the signal ratio in the repeat runs, not every such curve was filed as active; the % refers to the signal ratio; also: series mostly up to about 61 µM; % is scaled to controls: 0 for no effect and ±100 for the full control effect)
Procedure, shortened: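 Readout: FRET fluorescence, 405 nm excitation, 460/530 nm emission; beta-lactamase expression disrupts FRET. Cells: ME-180 stably carrying NF-kB-driven bla reporter. Compound exposure 5 hr, 37 C, 5% CO2.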

[3] = qHTS assay to identify small molecule agonists of the NFkB signaling pathway - cell viability counter screen (AID 1159515; calls by dose curve; also: series mostly up to about 61 µM; % is scaled to controls: 0 for no effect and ±100 for the full control effect; nearly all actives have a fitted effect of over 55% in size)
Procedure, shortened: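 Tox21 library compounds were tested for cytotoxicity against NFkB-bla ME-180 cells during a 5 hr exposure at 37 C. CellTiter-Glo luminescence served as the viability read-out.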

[4] = qHTS assay to identify small molecule agonists of the endoplasmic reticulum stress response signaling pathway (AID 1159516; active = well fitted activation curve with a large enough effect in the signal ratio in the repeat runs, not every such curve was filed as active; the % refers to the signal ratio; also: % is scaled to controls: 0 for no effect and ±100 for the full control effect)
Procedure, shortened: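 Fluorescence at 460 and 530 nm (405 nm excitation) reports beta-lactamase from an ER stress response element in HeLa cells treated 5 hr at 37 C.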

[5] = qHTS assay to identify small molecule antagonists of the retinoid-related orphan receptor gamma (ROR-gamma) signaling pathway - cell viability counter screen (AID 1159520); also: % is scaled to controls: 0 for no effect and ±100 for the full control effect; nearly all actives have a fitted effect of over 50% in size
Procedure, shortened: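 Tet-on ROR gamma CHO cells were given compounds for 2 hr, then doxycycline hyclate at 1 uM final, and incubated 16 hr at 37 C. Viability was measured as ATP content by CellTiter-Glo luminescence.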

[6] = qHTS assay to identify small molecule agonists of the AP-1 signaling pathway - cell viability counter screen (AID 1159525; calls by dose curve; also: nearly all actives have a fitted effect of over 55% in size)
Procedure, shortened: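 Same-well cytotoxicity counter screen of the Tox21 10K library in ME-180 cells. The readout is ATP-dependent luminescence after 5 h compound treatment. Data are normalised to DMSO and tetra n-octyl ammonium bromide controls.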

[7] = qHTS assay to identify small molecule agonists of the AP-1 signaling pathway (AID 1159526; calls by dose curve; also: % is scaled to controls: 0 for no effect and ±100 for the full control effect)
[8] = target: Retinoic acid receptor RXR-alpha (Homo sapiens) (UniProt P19793); experiment: qHTS assay to identify small molecule agonists of the RXR signaling pathway (AID 1159527; calls by dose curve; also: % is scaled to controls: 0 for no effect and ±100 for the full control effect; nearly all actives have a fitted effect of over 35% in size)
Sequence of Retinoic acid receptor RXR-alpha (Homo sapiens) (P19793 whole entry, looked up): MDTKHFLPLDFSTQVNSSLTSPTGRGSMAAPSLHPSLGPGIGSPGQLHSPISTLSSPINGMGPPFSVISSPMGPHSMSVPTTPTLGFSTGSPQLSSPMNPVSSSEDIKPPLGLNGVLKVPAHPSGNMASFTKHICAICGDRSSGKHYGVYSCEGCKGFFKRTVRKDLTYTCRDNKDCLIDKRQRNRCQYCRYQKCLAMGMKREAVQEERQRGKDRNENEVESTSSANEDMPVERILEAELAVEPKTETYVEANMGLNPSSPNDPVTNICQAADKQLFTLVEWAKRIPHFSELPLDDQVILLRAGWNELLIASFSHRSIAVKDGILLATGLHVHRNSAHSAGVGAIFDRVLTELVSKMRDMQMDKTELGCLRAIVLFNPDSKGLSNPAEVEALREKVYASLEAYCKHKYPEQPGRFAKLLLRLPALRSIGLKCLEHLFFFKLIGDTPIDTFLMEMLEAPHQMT
Procedure, shortened: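 Cells plated at 2,000/well, rested 5 hr at 37 C, pin-dosed with DMSO compound solutions, incubated 16 hr, then loaded with B/G FRET substrate for 2 hr at RT before dual-emission fluorescence reading.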

[9] = qHTS assay to identify small molecule agonists of the RXR signaling pathway - cell viability counter screen (AID 1159529);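 also: HEK 293T cells carrying an RXR-alpha UAS beta-lactamase reporter; series mostly up to about 77 µM; % is scaled to controls: 0 for no effect and ±100 for the full control effect; nearly all actives have a fitted effect of over 50% in size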
Procedure, shortened: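 Steps: seed RXR-alpha-UAS-bla HEK 293T cells in assay medium containing 2% charcoal-stripped FBS; incubate 5 hr; add compounds in DMSO; incubate 16 hr at 37 C; after the bla read, add CellTiter-Glo and read luminescence at 30 min.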

[10] = qHTS assay to identify small molecule antagonists of the retinoid acid receptor (RAR) signaling pathway - cell viability counter screen (AID 1159551); also: % is scaled to controls: 0 for no effect and ±100 for the full control effect; nearly all actives have a fitted effect of over 35% in size
Procedure, shortened: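 In this counter screen, the RARE-luciferase line C3RL4 was exposed for 6 h at 37 C and 5% CO2 to compounds with retinol at 1 uM final. Cellular ATP, read by luminescence, served as the viability measure.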

[11] = qHTS assay to identify small molecule antagonists of the estrogen related receptor (ERR) signaling pathway from Tox21 library - cell viability counter screen (AID 1224834); also: % is scaled to controls: 0 for no effect and ±100 for the full control effect; nearly all actives have a fitted effect of over 30% in size
Procedure, shortened: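 Counter screen run in ERR cells (2,000 cells/well): cells pre-incubated 6 h, then treated with compounds for 17.5 h at 37 C. Fluorescence was read 30 min after CellTiter-Fluor addition.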

[12] = qHTS assay to identify small molecule agonists of the endoplasmic reticulum stress response signaling pathway - cell viability counter screen (AID 1159517; calls by dose curve; also: series mostly up to about 61 µM; % is scaled to controls: 0 for no effect and ±100 for the full control effect; nearly all actives have a fitted effect of over 50% in size)
Procedure, shortened: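 Steps: seed 1,500 ESRE-bla HeLa cells per well; incubate overnight at 37 C, 5% CO2; add compounds in DMSO for 5 hr; run FRET substrate 2 hr RT; add CellTiter-Glo, wait 30 min, read luminescence.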

[13] = target: Nuclear receptor ROR-gamma (Homo sapiens) (UniProt P51449); experiment: qHTS assay to identify small molecule antagonists of the retinoid-related orphan receptor gamma (ROR-gamma) signaling pathway (AID 1159521)
Procedure, shortened: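 Cells were plated, rested 4 h at 37 C, exposed to compounds for 2 h, then given 1 uM final doxycycline hyclate to induce RORγ expression. After 16 h, ONE-Glo luminescence from the ROR response element reporter was measured.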

[14] = qHTS assay to identify small molecule antagonists of the retinoic acid receptor (RAR) signaling pathway (AID 1159552)
Procedure, shortened: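 Retinol at 1 uM final stimulated RARE-luciferase expression in C3RL4 cells exposed to test compounds for 6 hr at 37 C. Reduced luminescence, read 30 min after detection reagent, indicated pathway antagonism.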

[15] = qHTS assay to identify small molecule agonists of the retinoic acid receptor (RAR) signaling pathway (AID 1159553); also: % is scaled to controls: 0 for no effect and ±100 for the full control effect
Procedure, shortened: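 In this cell-based screen, 1,000 C3RL4 cells per well were cultured overnight, dosed with test chemicals in DMSO for 6 hr, and assessed for RARE luciferase luminescence.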

[16] = qHTS assay to identify small molecule antagonists of the estrogen related receptor (ERR) signaling pathway (AID 1224819)
Procedure, shortened: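 Seed ERR cells 2,000/well; rest 6 h at 37 C/5% CO2; pin compounds in DMSO; incubate 18 h at 37 C; add One-Glo; wait 30 min at room temperature; measure luminescence.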

[17] = qHTS assay to identify small molecule agonists of the estrogen related receptor (ERR) signaling pathway (AID 1224820); also: % is scaled to controls: 0 for no effect and ±100 for the full control effect
Procedure, shortened: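 Luminescence readout (One-Glo, 30 min RT) from NTP-supplied ERR cell line exposed to compounds for 18 h at 37 C. Cells seeded 2,000 per well and pre-incubated 6 h before pin-tool compound transfer.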

[18] = system: estrogen-related receptor alpha (ERRalpha) with PGC-1alpha coactivator, human; experiment: qHTS assay to identify small molecule antagonists of the estrogen related receptor signaling pathway with the pleiotropic PPARgamma coactivator (PGC) (AID 1224821; calls by dose curve)
Procedure, shortened: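 PGC/ERR reporter cells; 6 h pre-incubation 37 C/5% CO2; pin-tool compound in DMSO, 18 h 37 C; One-Glo added, 30 min RT; luminescence read. qHTS antagonist mode.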

[19] = qHTS assay to identify small molecule antagonists of the estrogen related receptor signaling pathway with the pleiotropic PPARgamma coactivator (PGC) cell viability counter screen (AID 1224822)
Procedure, shortened: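 17.5 h compound treatment of PGC/ERR cells at 37 C; readout CellTiter-Fluor fluorescence; run alongside the PGC/ERR antagonist screen to flag cytotoxic compounds.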

[20] = qHTS assay to identify small molecule agonists of the estrogen related receptor signaling pathway with the pleiotropic PPARgamma coactivator (PGC) (AID 1224823); also: % is scaled to controls: 0 for no effect and ±100 for the full control effect
Procedure, shortened: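 Luminescence readout (One-Glo, 30 min RT) from PGC/ERR cell line treated 18 h at 37 C with pin-tool-delivered DMSO compound solutions; cells plated 6 h before dosing. Quantitative HTS format.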

O=C(O)c1cc(Cl)cc(Cl)c1O
inactive: Potency [1] | outcome [2] | Potency [3] | Potency [4] | Potency [5] | Potency [6] | outcome [7] | Potency [8] | Potency [9] | Potency [10] | Potency [11]

Cc1cc(CCC(=O)OCCOCCOCCOC(=O)CCc2cc(C)c(O)c(C(C)(C)C)c2)cc(C(C)(C)C)c1O
inactive: outcome [2] | Potency [3] | Potency [12] | Potency [5] | Potency [13] | Potency [6] | outcome [7] | Potency [8] | Potency [9] | Potency [14] | Potency [15]

COC(=O)c1sccc1S(N)(=O)=O
inactive: Potency [1] | outcome [2] | Potency [3] | Potency [12] | Potency [5] | Potency [13] | Potency [6] | outcome [7] | Potency [8] | Potency [9] | Potency [10] | Potency [15] | Potency [11]

CCN(CC)c1cccc(O)c1
inactive: Potency [1] | outcome [2] | Potency [3] | Potency [12] | Potency [5] | Potency [13] | Potency [6] | outcome [7] | Potency [8] | Potency [9] | Potency [10] | Potency [14] | Potency [15] | Potency [11]

CCN(CC)C(=O)N1CCN(C)CC1
inactive: Potency [1] | outcome [2] | Potency [3] | Potency [12] | Potency [5] | Potency [13] | Potency [6] | outcome [7] | Potency [8] | Potency [9] | Potency [10] | Potency [14] | Potency [15] | Potency [11]

CC(C(=O)O)c1ccc(C(=O)c2cccs2)cc1 (stereo not given)
inactive: Potency [1] | outcome [2] | Potency [3] | Potency [12] | Potency [5] | Potency [13] | Potency [6] | outcome [7] | Potency [8] | Potency [9] | Potency [10] | Potency [15] | Potency [11]

CC(CCc1ccc(O)cc1)NCCc1ccc(O)c(O)c1 (stereo not given)
inactive: Potency [1] | outcome [2] | Potency [3] | Potency [12] | Potency [5] | Potency [13] | Potency [6] | outcome [7] | Potency [8] | Potency [9] | Potency [10] | Potency [16] | outcome [17] | Potency [18] | outcome [19] | outcome [20] | Potency [11]

CCCCC(CC)COS(=O)(=O)O (stereo not given)
inactive: Potency [1] | outcome [2] | Potency [3] | Potency [12] | Potency [5] | Potency [13] | Potency [6] | outcome [7] | Potency [8] | Potency [9] | Potency [10] | Potency [14] | Potency [15] | Potency [11]

CCCCCCCCCCCCCCN(C)C
inactive: Potency [1] | outcome [2] | Potency [3] | Potency [12] | activity, negative = cytotoxicity [5] 0.214% [at 19 µM] | activity change, negative = inhibition [13] -1.54% [at 19 µM] | viability change, negative = cytotoxic [6] 1.48% [at 15.8 µM] | activation [7] -14.8% [at 15.8 µM] | activation [8] 7.58% [at 15.8 µM] | activity change, negative = cytotoxicity [9] 0.892% [at 15.8 µM] | activity change, negative = cytotoxicity [10] 0.962% [at 19 µM] | Potency [15] | viability change, negative = cytotoxic [11] -1.07% [at 19 µM]
